Source: PubChem BioAssay AID1446 (The Scripps Research Institute Molecular Screening Center, 2008)
The whole screen tested about 220,000 compounds, of which about 2,400 (1.1%) were called active. The list comes from a sample in which actives are over-represented; it also holds similar structures and randomly drawn compounds. A number with no mark means an inactive call.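 The calls were made as follows: active = inhibition above the campaign mean plus 3 SD over all tested compounds (cut at about 24% in these data); inactive = the rest.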

Test: viability loss in Ba/F3 EpoR-JAK2V617F cells – cell-based, luminescence, JAK2V617F inhibitor project, primary screen (AID 1446);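 also: cytokine-independent growth of Ba/F3 cells driven by EpoR plus mutant JAK2; 0% = DMSO-treated cells and 100% = JAK inhibitor I control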
Details: ATP luminescence, at 5.6 µM, hits give high values

Row | Compound | inhibition
1 | COc1ccc(N2CCN(C(=O)CCSCc3ccccc3F)CC2)cc1 | -2.23%
2 | CC#CC[N+](C)(C)CCCCCC | 35.9% (active)
3 | C/[N+]([O-])=C\c1ccc([N+](=O)[O-])o1 | -0.25%
4 | CN(Cc1ccccc1)C(=O)CCc1ccccc1 | -4.97%
5 | COCCOC(=O)C1=C(C)NC(=O)CC1c1cc2c(cc1Br)OCO2 (stereo unspecified) | 1.76%
6 | Cc1c(Cl)c([N+](=O)[O-])nn1CCCC(=O)NC(C)c1ccccc1 (stereo unspecified) | 0.46%
7 | COc1ccc(C(=O)NNC(=S)NC(=O)c2ccccc2[N+](=O)[O-])cc1 | 0.22%
8 | COc1ccc(Cc2cc(-c3ccc(F)cc3)n[nH]c2=O)cc1 | 1.71%
9 | COc1ccc(CCNC(=O)C(=O)NCC2CCNCC2)cc1OC | -3.6%
10 | COc1cc(OC)c(OC)cc1/C=N/Nc1ncnc2c1[nH]c1ccc(C)cc12 | -4.25%
11 | CN(C)c1ccc(Nc2c3c4c(cccc4n(C)c2=O)C(=O)c2ccccc2-3)cc1 | 2.4%
12 | CC(C)OCCCNc1ncnc2c1[nH]c1ccc(F)cc12 | 64.7% (active)
13 | Cn1cc(/C=C/c2nc3ccccc3c(=O)n2-c2cccc([N+](=O)[O-])c2)c2ccccc21 | 0.27%
14 | Cn1c(-c2ccccc2)c[n+]2c1CCCCC2 | -3.91%
15 | COc1cc2c(cc1OC)CN(C(=O)c1ccc(S(=O)(=O)N3CCCCCC3)cc1)CC2 | 4.67%
16 | Cc1ccc(S(=O)(=O)C2(S(=O)(=O)c3ccc(C)cc3)CCCC2)cc1 | 30.1% (active)
17 | CC[n+]1c(C)n(-c2ccccc2)c2ccc(NC(C)=O)cc21 | 70.6% (active)
18 | O=C(O)/C=C/c1ccc2c(c1)OCCO2 | 0.26%
19 | O=C(O)CCC(=O)Nc1nc2ccc([N+](=O)[O-])cc2s1 | 3.19%
20 | Nc1cccc(CCc2nc3ccccc3[nH]2)c1 | -1.26%
21 | CC(C)(CCl)C(=O)Nc1ccc(Sc2ccc(F)cc2)cc1 | -2.48%
22 | CN(C(=O)CSc1nnc(-c2n[nH]c3ccccc23)o1)c1ccccc1 | 2.55%
23 | COc1cc(OC)c(C(=O)NC2CCCCCC2)cc1OC | 99.6% (active)
24 | Cc1cc(C)n(CC(O)CN(c2ccccc2)S(=O)(=O)c2ccc3ccccc3c2)n1 (stereo unspecified) | 0.98%

Row | Compound | inhibition
25 | CN(Cc1cccnc1)C(=O)c1cc(COc2ccc3ncccc3c2)on1 | 54.2% (active)
26 | S=c1[nH]c2ccccc2c2ccccc12 | -1.73%
27 | O=C(Cn1nc(CNc2ccc(Cl)cc2)[n+]2c1CCCCC2)c1ccc(Cl)cc1 | 1.65%
28 | Nn1c(SCc2ccccc2)nnc1C1CCCCC1 | -0.47%
29 | CC(C)C(=O)Nc1oc(-c2ccccc2)cc1C#N | 0.17%
30 | Cc1ccc(N2C(=O)CN=C2Nc2nc(C)cc(C)n2)cc1 | -0.62%
31 | CSC(=S)N/N=C/c1c[nH]c2ccccc12 | -3.06%
32 | CC(CNS(=O)(=O)c1ccc(Br)cc1)CN(C)C (stereo unspecified) | -1.94%
33 | CCCC(NC(=O)c1ccco1)c1nc2ccccc2[nH]1 (stereo unspecified) | 4.01%
34 | N#CC1(C#N)C(C(=O)C23CC4CC(CC(C4)C2)C3)C12CCOCC2 (stereo unspecified) | -2.53%
35 | CC(=O)Nc1ccc(S(=O)(=O)Oc2ccc(/C=N/N=C3/NC(=O)C(CC(=O)O)S3)cc2)cc1 (stereo unspecified) | 1.79%
36 | CCOC(=O)C1=C(N)N2C(=O)C(C)SC2=C(C(=O)OCC)C1c1cc(OC)c(OC)c(OC)c1 (stereo unspecified) | 80.7% (active)
37 | COc1ccc(C(=O)C[n+]2ccc(N)c(C)c2C)cc1 | 97.4% (active)
38 | Cc1ccc(-c2cc(C(F)(F)F)n3ncc(C(=O)N4CCCCC4c4cccnc4)c3n2)cc1 (stereo unspecified) | -1.34%
39 | COc1ccc(-n2nnnc2-c2nc3ccccc3s2)cc1 | -2.25%
40 | COc1ccc(-c2cc(C(=O)NCc3ccco3)no2)cc1OC | -1.88%
41 | CCOc1cccc(-n2nnnc2-c2ccc(OC)cc2)c1 | 62.5% (active)
42 | CSc1nnc(-c2ccc(C(F)(F)F)cn2)o1 | -4.69%
43 | Cc1ccc(Cl)cc1N1CCN(C(=O)c2cccc3c(=O)c(C)c(-c4ccccc4)oc23)CC1 | -6.79%
44 | CCCCCCn1c(CN2CCCCC2)nc2c1c(=O)n(C)c(=O)n2C | -2.26%
45 | COc1ccc(/C=C/CN2CCCC(C(=O)c3cc(F)ccc3F)C2)cc1 (stereo unspecified) | 0%
46 | Cc1oc2c(c1C(=O)N1CCOCC1)C(=O)c1ccccc1C2=O | 3.99%
47 | COc1ccc([N+](=O)[O-])cc1NC(=O)COC(=O)/C=C/c1ccco1 | -0.59%
48 | O=C(Nc1ccccc1-c1ccccc1)c1cccs1 | 6.54%

Row | Compound | inhibition
49 | Cc1ccc(CNC(=O)CCNC(=O)Cn2ccc3ccccc3c2=O)cc1 | 0.07%
50 | CCC1CCCCN1CCCNC(=O)C1CCC(Cn2c(=O)[nH]c3ccccc3c2=O)CC1 (stereo unspecified) | 2.93%
51 | O=c1cc(-c2ccccc2)[nH]c2cc(F)ccc12 | 70.7% (active)
52 | COc1ccc(Nc2oc(-c3ccccc3Cl)nc2C#N)cc1 | 50.8% (active)
53 | N/C(=N\OC(=O)Nc1ccccc1)c1ccno1 | 4.88%
54 | Cc1ccc(S(=O)(=O)N(C)C2(C)CCS(=O)(=O)C2)cc1 (stereo unspecified) | -0.37%
55 | COC(=O)c1cc2c(ccn2C)n1C | -1.58%
56 | CCOC(=O)C1CCN(C(=O)/C=C/c2cc(OC)c(OC)c(OC)c2)CC1 | -2.65%
57 | Cc1nc(CNS(=O)(=O)c2cc([N+](=O)[O-])ccc2C)cs1 | 0.63%
58 | CC(=O)Nc1cccc(OCC(=O)/C=C2\N(C)c3ccccc3C2(C)C)c1 | 37.5% (active)
59 | CCCc1nc2ccccc2c(=O)n1NC(=O)c1c(O)c2ccccc2[nH]c1=O | 6.3%
60 | COc1ccc(Nc2cc(C)nc(-n3nc(C)cc3C)n2)cc1 | 76.7% (active)
61 | O=[N+]([O-])c1cccc(Nc2c3ccccc3nc3ccccc23)c1 | -2.83%
62 | Cc1ccc(N(C(=O)c2ccc(S(=O)(=O)N(C)C)cc2)C2C=CS(=O)(=O)C2)cc1 (stereo unspecified) | -0.1%
63 | C=CC[n+]1c(-c2ccc(C)cc2)csc1NNC(=O)Nc1ccccc1 | 37.6% (active)
64 | COc1ccc(/C=C2/SC(=O)N(CCCCCC(=O)Nc3ccccc3C(=O)O)C2=S)cc1 | -2.34%
65 | CCOC(=O)c1ccccc1NS(=O)(=O)c1ccc(OC)cc1 | -0.82%
66 | Cc1ccc(-c2cc(=O)c3ccc(F)cc3[nH]2)cc1 | -1.31%
67 | Cn1cnc(C(F)(F)F)c1-c1ccc([N+](=O)[O-])cc1 | -0.95%
68 | COc1ccc(NC(=O)CN2C(=O)CSC2=O)cc1 | -1.19%
69 | Cc1ccc(-c2cc(=O)c3ccc(Cl)cc3[nH]2)cc1 | -3.39%
70 | Cc1cc(C)c(NC(=S)N2CCCC2C(=O)O)c(C)c1 (stereo unspecified) | -0.43%
71 | CCN(C(=O)COC(=O)c1cc(NS(=O)(=O)c2ccc(Cl)c([N+](=O)[O-])c2)ccc1O)C1CCCCC1 | -2.87%
72 | Oc1ccc(N=Nc2nccs2)c(O)c1 | 8.36%

Row | Compound | inhibition
73 | Cc1ccc2c(c1)C1CN(C)CCC1N2S(=O)(=O)c1ccc(Oc2ccc([N+](=O)[O-])cc2)cc1 (stereo unspecified) | -5.1%
74 | CN(Cc1ccc2nsnc2c1)Cc1nc(Cc2cccc(F)c2)no1 | 47.5% (active)
75 | CC(=O)c1cnc(-c2ccccc2)s1 | -0.87%
76 | Cc1ccc(NC(=O)C(=O)NCc2ccco2)c(C)c1 | -1.41%
77 | COC(=O)Nc1nc2ccc(Sc3ccccc3)cc2[nH]1 | 83.8% (active)
78 | Cc1ccc(CN(C)CC(=O)Nc2cccc([N+](=O)[O-])c2)o1 | -2.99%
79 | C/C(CC(=O)NC(C)(C)C)=N\NC(=O)c1ccco1 | -1.54%
80 | Oc1ccc2ccccc2c1N=Nc1nccs1 | 98.2% (active)
81 | O=C1CC(c2c(F)cccc2Cl)C(n2cncn2)C(O)=C1C1NCCc2ccccc21 (stereo unspecified) | -3.23%
82 | Cc1ccc(S(=O)(=O)N(C)c2ccc(OCC(=O)NC3=NCCS3)cc2)cc1 | 4.42%
83 | CN(C)CCNC(=O)/C(=C/c1cccc([N+](=O)[O-])c1)NC(=O)c1ccccc1 | 3.86%
84 | CCCCN1C(=O)CCC(C(=O)O)C1c1ccc(OC)cc1 (stereo unspecified) | -6.4%
85 | COc1ccc(NS(=O)(=O)c2ccc(Oc3c(C#N)cccc3C#N)cc2)cc1 | 40.8% (active)
86 | COc1ccc2c(c1OC)C(=O)OC2c1c(O)nc(SC)n(-c2ccccc2)c1=O (stereo unspecified) | -4.02%
87 | Clc1ccc(C[n+]2cc(-c3ccccc3)n3c2CCC3)cc1 | 70.5% (active)
88 | CC1CCCCN1S(=O)(=O)c1ccc(S(=O)(=O)N(CC(=O)Nc2ccccc2)Cc2cccs2)cc1 (stereo unspecified) | -2.37%
89 | CCn1c2ccccc2c2cc(CC(N)=O)ccc21 | 2.78%
90 | CCn1c2ccccc2c2cc(NC(=O)CNC)ccc21 | -0.79%
91 | Cc1ccc(NC(=O)Nc2ccccc2)c(Br)c1 | 1.27%
92 | CCC1(C(=O)c2ccccc2)C(c2cccc([N+](=O)[O-])c2)C1(C(=O)OC)C(=O)OC (stereo unspecified) | -2.96%
93 | CSc1sc(C(=O)NC(=O)NCc2cccnc2)c(C)c1-c1ccon1 | -1.98%
94 | COc1ccc(CCNS(=O)(=O)c2ccc(C(=O)NCc3ccco3)cc2)cc1OC | -0.49%
95 | CN(C)c1ccc(/C=N/N(Cc2ccccc2)c2ccccc2)cc1 | 3.41%
96 | COc1ccc(C)cc1Nc1nc(-c2c(C)[nH]c3ccccc23)cs1 | -2.69%
